Source: PubChem BioAssay AID1159580 (chemical genetic matrix, 2015)
Among all 5,500 compounds or so, about 2,000 (36%) were called active. Inconclusive results (about 18%) are left out. Cut-off read from the data, not from the text of the source: active = normalized growth mostly below about 0.91 (no sharp cut-off); inconclusive = no clear call, values can overlap the other calls; inactive = mostly above about 0.92. The list shows a part of the results.

Assay: chemical genetic growth profiling, strain panel (AID 1159580);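 note: tested at 20 µM; growth read once vehicle control cultures reached saturation at 30 °C; 1 = growth at the plate median or of vehicle wells; lower values mean less growth of the strain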
Conditions: S. cerevisiae deletion strains, growth OD

Measured: normalized growth

Oc1ccc2c(c1)O[C@H](c1ccc(O)c(O)c1)[C@@H](O)C2
inactive: locus YAL013W, strain DEP1, stronger effect = lower value 1.03 | locus YAL021C, strain ccr4, stronger effect = lower value 1.02 | locus YAL026C, strain drs2, stronger effect = lower value 1.03 | locus YAL030W, strain snc1, stronger effect = lower value 1.02 | locus YBL061C, strain skt5, stronger effect = lower value 1.04 | locus YBR009C, strain hhf1, stronger effect = lower value 1.03 | locus YBR021W, strain FUR4, stronger effect = lower value 1.04 | locus YBR023C, strain chs3, stronger effect = lower value 1.03 | locus YBR171W, strain sec66, stronger effect = lower value 1.03 | locus YBR229C, strain ROT2, stronger effect = lower value 1.03 | locus YBR231C, strain swc5, stronger effect = lower value 1.03 | locus YBR279W, strain paf1, stronger effect = lower value 1.02 | locus YCL011C, strain gbp2, stronger effect = lower value 1.02 | locus YCL016C, strain dcc1, stronger effect = lower value 1.02 | locus YCL029C, strain bik1, stronger effect = lower value 1.02 | locus YCL061C, strain MRC1, stronger effect = lower value 1.02 | locus YCL069W, strain vba3, stronger effect = lower value 1.03 | locus YCR088W, strain abp1, stronger effect = lower value 1.02 | locus YDL005C, strain med2, stronger effect = lower value 1.02 | locus YDL035C, strain GPR1, stronger effect = lower value 1.07 | locus YDL040C, strain nat1, stronger effect = lower value 1.03 | locus YDL074C, strain BRE1, stronger effect = lower value 1.08 | locus YDL101C, strain DUN1, stronger effect = lower value 1.03 | locus YDL134C, strain PPH21, stronger effect = lower value 1.05 | locus YDL185W, strain tfp1, stronger effect = lower value 0.989 | locus YDL192W, strain arf1, stronger effect = lower value 1.03 | locus YDR001C, strain nth1, stronger effect = lower value 1.03 | locus YDR069C, strain doa4, stronger effect = lower value 1.03 | locus YDR101C, strain arx1, stronger effect = lower value 1 | locus YDR137W, strain rgp1, stronger effect = lower value 1.01 | locus YDR150W, strain NUM1, stronger effect = lower value 1.03 | locus YDR159W, strain sac3, stronger effect = lower value 1.04 | locus YDR162C, strain NBP2, stronger effect = lower value 1.04 | locus YDR195W, strain ref2 0.991 | locus YDR297W, strain sur2, stronger effect = lower value 1.03 | locus YDR318W, strain mcm21, stronger effect = lower value 1.01 | locus YDR334W, strain swr1, stronger effect = lower value 1.04 | locus YDR335W, strain msn5, stronger effect = lower value 1.03 | locus YDR388W, stronger effect = lower value 0.992 | locus YDR392W, strain spt3, stronger effect = lower value 1.03 | locus YDR502C, strain sam2, stronger effect = lower value 0.993 | locus YEL003W, strain gim4, stronger effect = lower value 1.03 | locus YEL037C, strain rad23, stronger effect = lower value 1.02 | locus YEL061C, strain CIN8 (second series), stronger effect = lower value 1.03 | locus YEL061C, strain CIN8, stronger effect = lower value 1.03 | locus YER015W, strain faa2, stronger effect = lower value 1.02 | locus YER016W, strain bim1, stronger effect = lower value 1.02 | locus YER110C, stronger effect = lower value 1.02 | locus YER111C, strain swi4, stronger effect = lower value 1.03 | locus YER155C, strain BEM2 (second series), stronger effect = lower value 1.03 | locus YER155C, strain BEM2, stronger effect = lower value 1.03 | locus YER167W, strain BCK2, stronger effect = lower value 1.03 | locus YFR010W, strain ubp6, stronger effect = lower value 1.02 | locus YGL078C, strain dbp3, stronger effect = lower value 1.01 | locus YGL086W, strain mad1, stronger effect = lower value 0.997 | locus YGL167C, strain pmr1, stronger effect = lower value 1.02 | locus YGL173C, strain kem1, stronger effect = lower value 1.04 | locus YGL227W, strain vid30, stronger effect = lower value 1.03 | locus YGL240W, strain doc1, stronger effect = lower value 1.03 | locus YGL248W, strain PDE1, stronger effect = lower value 1.06 | locus YGL253W, strain hxk2, stronger effect = lower value 1.02 | locus YGR078C, strain PAC10, stronger effect = lower value 1.04 | locus YGR135W, strain pre9, stronger effect = lower value 1.01 | locus YGR252W, strain gcn5, stronger effect = lower value 0.989 | locus YHR013C, strain ard1, stronger effect = lower value 1.02 | locus YHR027C, strain rpn1, stronger effect = lower value 1.02 | locus YHR030C, strain SLT2, stronger effect = lower value 1.03 | locus YHR079C, strain IRE1 (second series), stronger effect = lower value 1 | locus YHR094C, strain hxt1, stronger effect = lower value 0.99 | locus YHR129C, strain ARP1, stronger effect = lower value 1.03 | locus YHR142W, strain chs7, stronger effect = lower value 1.04 | locus YHR200W, strain rpn10, stronger effect = lower value 1 | locus YIL066C, strain RNR3, stronger effect = lower value 1.04 | locus YIL073C, strain SPO22, stronger effect = lower value 1.1 | locus YIL125W, strain kgd1, stronger effect = lower value 1.02 | locus YIR030C, strain dcg1, stronger effect = lower value 1 | locus YJL092W, strain hpr5, stronger effect = lower value 1.02 | locus YJL095W, strain BCK1 (second series), stronger effect = lower value 1.03 | locus YJL095W, strain BCK1, stronger effect = lower value 1.08 | locus YJL115W, strain asf1, stronger effect = lower value 1.02 | locus YJL129C, strain trk1, stronger effect = lower value 1.04 | locus YJL134W, strain LCB3, stronger effect = lower value 1.03 | locus YJL154C, strain vps35, stronger effect = lower value 1.02 | locus YJL164C, strain tpk1, stronger effect = lower value 1.03 | locus YJL166W, strain qcr8, stronger effect = lower value 1.03 | locus YJL168C, strain set2, stronger effect = lower value 1.01 | locus YJL187C, strain SWE1 (second series), stronger effect = lower value 1.04 | locus YJL187C, strain SWE1, stronger effect = lower value 1.03 | locus YJR043C, strain POL32, stronger effect = lower value 1.06 | locus YKL009W, strain mrt4, stronger effect = lower value 1.01 | locus YKL068W, stronger effect = lower value 0.988 | locus YKL085W, strain MDH1 (second series), stronger effect = lower value 1.01 | locus YKL085W, strain MDH1, stronger effect = lower value 1.01 | locus YKL160W, strain elf1, stronger effect = lower value 1.02 | locus YKL190W, strain CNB1, stronger effect = lower value 1.03 | locus YKR001C, strain vps1, stronger effect = lower value 1.04 | locus YKR026C, strain gcn3, stronger effect = lower value 1.02 | locus YKR091W, strain srl3, stronger effect = lower value 1.03 | locus YLL001W, strain dnm1, stronger effect = lower value 1.02 | locus YLL026W, stronger effect = lower value 1.03 | locus YLL041C, strain sdh2, stronger effect = lower value 1.03 | locus YLR027C, strain aat2, stronger effect = lower value 1.02 | locus YLR039C, strain RIC1, stronger effect = lower value 1.23 | locus YLR058C, strain SHM2, stronger effect = lower value 1.04 | locus YLR102C, strain apc9, stronger effect = lower value 0.992 | locus YLR221C, strain rsa3, stronger effect = lower value 1.02 | locus YLR258W, strain gsy2, stronger effect = lower value 1.03 | locus YLR262C, strain YPT6 (second series), stronger effect = lower value 1.04 | locus YLR262C, strain YPT6, stronger effect = lower value 1.25 | locus YLR268W, strain sec22, stronger effect = lower value 1.02 | locus YLR320W, strain mms22, stronger effect = lower value 1.05 | locus YLR330W, strain CHS5, stronger effect = lower value 1.03 | locus YLR342W, strain FKS1, stronger effect = lower value 1.03 | locus YLR357W, strain rsc2, stronger effect = lower value 1.06 | locus YLR370C, strain arc18, stronger effect = lower value 1.04 | locus YLR371W, strain rom2, stronger effect = lower value 1.02 | locus YLR384C, strain iki3, stronger effect = lower value 1.03 | locus YLR418C, strain cdc73, stronger effect = lower value 1.03 | locus YML016C, strain PPZ1, stronger effect = lower value 1.03 | locus YML032C, strain rad52, stronger effect = lower value 1.01 | locus YML120C, strain ndi1, stronger effect = lower value 1.03 | locus YML124C, strain tub3, stronger effect = lower value 1.01 | locus YMR058W, strain fet3, stronger effect = lower value 1.02 | locus YMR078C, strain ctf18, stronger effect = lower value 0.992 | locus YMR125W, strain sto1, stronger effect = lower value 1.02 | locus YMR129W, stronger effect = lower value 1.03 | locus YMR205C, strain PFK2, stronger effect = lower value 1.06 | locus YMR223W, strain ubp8, stronger effect = lower value 0.999 | locus YMR231W, strain pep5, stronger effect = lower value 1.01 | locus YMR307W, strain GAS1, stronger effect = lower value 1.2 | locus YNL067W, strain RPL9B, stronger effect = lower value 1.02 | locus YNL071W, strain lat1, stronger effect = lower value 1.05 | locus YNL153C, strain GIM3, stronger effect = lower value 1.04 | locus YNL209W, strain ssb2, stronger effect = lower value 1.01 | locus YNL233W, strain BNI4, stronger effect = lower value 1.04 | locus YNL248C, strain rpa49, stronger effect = lower value 1.03 | locus YNL250W, strain rad50, stronger effect = lower value 1.01 | locus YNL271C, strain bni1, stronger effect = lower value 1.03 | locus YNL298W, strain CLA4, stronger effect = lower value 1.01 | locus YNL307C, strain MCK1, stronger effect = lower value 1.01 | locus YNL322C, strain KRE1 (second series), stronger effect = lower value 1.02 | locus YNR049C, strain mso1, stronger effect = lower value 1.03 | locus YNR052C, strain pop2, stronger effect = lower value 1 | locus YOL012C, strain htz1 0.833 | locus YOL147C, strain pex11, stronger effect = lower value 0.996 | locus YOR001W, strain rrp6, stronger effect = lower value 1.03 | locus YOR061W, strain CKA2, stronger effect = lower value 1.04 | locus YOR069W, strain VPS5, stronger effect = lower value 1.03 | locus YOR070C, strain gyp1, stronger effect = lower value 1.03 | locus YOR080W, strain dia2, stronger effect = lower value 1.02 | locus YOR083W, strain WHI5, stronger effect = lower value 1.02 | locus YOR106W, strain vam3, stronger effect = lower value 1.03 | locus YOR136W, strain idh2, stronger effect = lower value 0.996 | locus YOR144C, strain elg1, stronger effect = lower value 0.992 | locus YOR184W, strain ser1, stronger effect = lower value 1.05 | locus YOR265W, strain rbl2, stronger effect = lower value 1.03 | locus YOR270C, strain vph1, stronger effect = lower value 1.06 | locus YOR290C, strain snf2, stronger effect = lower value 1.05 | locus YOR316C, strain cot1, stronger effect = lower value 0.999 | locus YPL051W, strain arl3, stronger effect = lower value 1.01 | locus YPL078C, strain atp4, stronger effect = lower value 1.02 | locus YPL106C, strain sse1, stronger effect = lower value 0.998 | locus YPL240C, strain hsp82, stronger effect = lower value 1.02 | locus YPR119W, strain clb2, stronger effect = lower value 0.996 | locus YPR141C, strain kar3, stronger effect = lower value 1.01 | locus YPR163C, strain tif3, stronger effect = lower value 0.999 | locus YPR167C, strain met16, stronger effect = lower value 0.996 | strain wtn01, stronger effect = lower value 1.02
